± gives the standard deviation of the averaged measurements. In all, about 25,000 sequences were measured (“ln(normalized median fluorescence intensity)”: median about 8.6, highest 2% from about 10 on). The full list was thinned out, with the highest values kept by preference.
What follows are sequences tested on PfAP2-EXP AP2 domain (GST-tagged) (assay: gcPBM binding intensity (ln(normalized median fluorescence intensity)); higher = stronger DNA binding).
How it was run: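 The highest Masliner-normalised natural-log median intensity across replicate spots of either probe orientation is reported as binding intensity. GST-tagged P. falciparum DNA-binding domains expressed in E. coli were applied for 1 h to an Agilent 4 × 180k array of primer-extended double-stranded 36-bp intergenic genomic probes plus negative controls, and bound protein was detected with Alexa488 anti-GST antibody and scanned at 488 nm.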

Sequence | gcPBM binding intensity (ln)
ATAAAAATAAATAAATGTACATATATATATATATAT [XGTACX_site1277] | 10.1 ± 0.4
ATAATATATATATATAGTACATATATATAATATTCT [XGTACX_site2445] | 8.2 ± 0.24
TAATTAATAATAATATGTACATATTAATATATTATT [XGTACX_site6900] | 8.29 ± 0.24
AAATTTGAAGAATATTGTACGCATAATAATTAAATA [XGTACX_site4300] | 8.82 ± 0.41
AAAAAAAAAAAAAGTACACACATACATATAAATATA [CACACA_site8533] | 8.48 ± 0.4
TAATTGTAGACATGCACACACAAATATTATATATGT [CACACA_site845] | 8.72 ± 0.45
CAAGGAACCAGACACACACACATAAATGTATTTATA [CACACA_site6491] | 8.39 ± 0.48
TATACACCCGGACACACACACATATATATATATATA [CACACA_site5030] | 10.1 ± 0.54
ATATATATATATATATGTACATATTATTATTTTGAT [XGTACX_site4752] | 10.1 ± 0.38
CACTAAACATATACACGTACATGCAACGGATTTTTT [XGTACX_site461] | 8.74 ± 0.3
ATAATATAAATATGCACACAAATTATTACCCAAAAA [CACACA_site2524] | 8.56 ± 0.2
TATAAGAGAAGAAGAAAAAAAAGGTTTCTATAGAAA [XGTACX_negctrl_site421] | 8.76 ± 0.52
TATATATATATATATTGTACTTATGTTTATATTCAT [XGTACX_site6258] | 10.1 ± 0.2
AAAAAAAAAAAAAATTCACACACATATAAAAAATTA [CACACA_site8140] | 8.31 ± 0.47
TGTTTTTAAATTTAAATCAAAAAATAAAATAAAATA [GTGCAC_negctrl_site355] | 8.34 ± 0.48
TTATAATATAAAAATAAATAAATAAATAAATAAATA [CACACA_negctrl_site1587] | 8.55 ± 0.11
ATTTATATTCCAATATGTACATATTTTCGTATAACC [XGTACX_site8507] | 8.88 ± 0.35
AACACTTCTTATTTATGTACTTAATTCCCAACGGAA [XGTACX_site4818] | 8.87 ± 0.46
AAAAATAAAATATATACACACATATATATATATATA [CACACA_site2943] | 10.2 ± 0.64
TATAATAATAATTATACATGCATGAATATTTATATG [TGCATGCA_site811] | 8.86 ± 0.16
ATTTTACATATTTGCACACATATATTTATATACATA [CACACA_site854] | 8.89 ± 0.4
TTCTAACTTTTAAACACACAAATATAAATAAGTATA [CACACA_site7473] | 8.29 ± 0.62
GTTATATATATATATATATATATATATATTTTTTTT [GTGCAC_negctrl_site597] | 8.84 ± 0.15

Sequence | gcPBM binding intensity (ln)
ATTCTACACAGACATACACACATATATATATATATA [CACACA_site5826] | 10.2 ± 0.4
ATATATATGTATGTATGTACTTATTTATTTATTTAT [XGTACX_site7740] | 8.32 ± 0.16
TAATATTGACTATATACACACATATAAATATAAATA [CACACA_site6414] | 8.4 ± 0.33
ATCTATATAATATATACACACAAATATACAAAAAAA [CACACA_site1013] | 8.64 ± 0.56
CATACATACATACATACACACATACAGATATATATA [CACACA_site4890] | 9.15 ± 0.32
AAAAGGAACAGACACACACACATATATAAATATGTA [CACACA_site7656] | 8.4 ± 0.59
TGCATACTTTTGTAAGTGCATAAAATCGTACCATGC | 8.71 ± 0.11
TAAACATAATAATATACACACATATATTGATATATA [CACACA_site2144] | 8.18 ± 0.43
CATAAATACATACATACACACATATATATATATATA [CACACA_site2106] | 10.2 ± 0.41
AAAAGATAATTATGCACACACACACCCAGACACAAC [CACACA_site5428] | 9.11 ± 0.4
ACAAAAGGGGAATACACACACATATATAAATAAATA [CACACA_site7111] | 8.73 ± 0.45
TAATTTCTTTAGGGGGTGCTTTTATAGTTTTTATTA | 10.4 ± 0.54
ACATACACATATACATGTACATATATATATATATAT [XGTACX_site5082] | 10.2 ± 0.2
TTATATCTTATAAAATGTACATAAAATATATAATAT [XGTACX_site7647] | 8.52 ± 0.26
AATATTTATTTTATATGTACATAATTTATTTTTAAT [XGTACX_site776] | 8.63 ± 0.32
ATTGAAAATTGTTGCACACATAATAATTAAATATAT [CACACA_site1857] | 8.37 ± 0.23
TATTGCCCTGGACACACACACATATATATATATATA [CACACA_site5389] | 10.2 ± 0.51
ATAATATCATAATATTGTACATATTTTATTTTAAAT [XGTACX_site1115] | 8.36 ± 0.29
ATTTTGCCTGACCCATGTACATATTATTTTTTGCAT [XGTACX_site2258] | 9.41 ± 0.4
AAAAATTTTATATTCACACACATATATATATATATA [CACACA_site624] | 10.2 ± 0.42
ATATATAATTAATTTTGTACACATAAAAAAAAAAAT [XGTACX_site6647] | 8.59 ± 0.42
TATATTGCCCTTCACACACACACATATATATATATA [CACACA_site2492] | 10.2 ± 0.28
TGCATTTATATCTTCACACATATATATATATATATA [CACACA_site4516] | 10.2 ± 0.42

Sequence | gcPBM binding intensity (ln)
ATATATATATATATTGTACACACATTTATGCATATA [CACACA_site9055] | 10 ± 0.2
AATACAAAAAAAGGTACACACATAATATATTTATTA [CACACA_site2628] | 8.7 ± 0.34
ATATATATATATGTCTGTACATAAAAAATAATAAAT [XGTACX_site3122] | 10 ± 0.36
TTAACCACTAAAAGTACACACATATATACCTATATA [CACACA_site6026] | 8.45 ± 0.28
TTTATAAAAATGAACACACACATATAAATATAAATA [CACACA_site7607] | 8.65 ± 0.44
AACAAATACAGACACACACACACACTAATAAAAAAA [CACACA_site8067] | 8.66 ± 0.52
TACATAAACTTTATAACACACACTTATATATATATA [CACACA_site1106] | 9.86 ± 0.18
ATATATATATATATATGTACACACATCAATCATATT [XGTACX_site4005] | 10.2 ± 0.54
AAAATCTAGGTATTTATACACACTAAAATAATATAC [CACACA_site623] | 8.52 ± 0.3
AAAAAATGTTAAAAAAGTACTTTCTTTATTTAATAA [XGTACX_site2908] | 8.07 ± 0.4
CATACATATATTATTGCACACATATAAAATACCCCC [CACACA_site9292] | 10.2 ± 0.33
GTCATATATAATTGTTGTACATTTTTATAATTATGT [XGTACX_site8091] | 8.86 ± 0.36
ATATATATATATATAGTGCAAATAAAAAATAGACAA [GTGCAC_site9796] | 10.2 ± 0.3
ATATAAATATAAACATGTACATATATATATATATAT [XGTACX_site2824] | 10.3 ± 0.79
TATATATATATATATTGTACATATTGTATATATTGT [XGTACX_site3212] | 9.98 ± 0.21
TCAATTTTACTTGTTTGTACATAAAATAATAAGGTT [XGTACX_site3732] | 8.44 ± 0.47
TACAAATATATATGCACACACATATATGTATATGTG [CACACA_site3075] | 8.65 ± 0.26
ATATATTTTTACCATACACACATATAACAAATATAT [CACACA_site7706] | 8.75 ± 0.44
ATCTTTCAATAATTCACACATATATATATATATATA [CACACA_site4598] | 10.2 ± 0.28
TTTTTTTTTTTTGTCACACATATGGAATATATCTAT [CACACA_site5899] | 8.54 ± 0.54
AAAAATTTTAATTAGGAACACACATATATATATATA [CACACA_site9016] | 10.1 ± 0.27
TTGTAATTCATTCAAATATAAAATAAATAAATATGA [CACACA_negctrl_site349] | 8.28 ± 0.34
ATGTGTGTATTTTATAGTACAGTTACAAGCATTTTT [XGTACX_site6351] | 8.57 ± 0.35

Sequence | gcPBM binding intensity (ln)
CATATATAATAATATTGTACATATATAATAATAATA [XGTACX_site3338] | 8.4 ± 0.35
TACATAAATTTTAATACATGCAAATAAAATATATAA [TGCATGCA_site131] | 8.88 ± 0.4
AAAAAAAAAAAAATCACACATATGTATTTATATATA [CACACA_site5790] | 8.21 ± 0.46
ATTCGTCACATTTTTTGATATATATATATATATATA [CACACA_negctrl_site1785] | 10.4 ± 0.4
TTATTATATTAAAAGAGGACACATTTATTTTTTTTT [XGTACX_site1241] | 8.09 ± 0.53
GGAATTATAATAAATGGTACACATAAAAAAAAAAAA [XGTACX_site8343] | 8.77 ± 0.59
ATACATATATATATATGTACATATGTATTTTTTATT [XGTACX_site105] | 8.63 ± 0.38
GAATAAAAAATATATGTGCACATATAAACTTAAAAT [GTGCAC_site9554] | 8.9 ± 0.3
GAAAAAAGAAATTAAACATGCATCTGCAAATTTAAA [TGCATGCA_site974] | 8.34 ± 0.42
GTTATTTATAGACACACACACATGCATGCACATATA [CACACA_site6204] | 10.2 ± 0.39
AAAACAAACAGACACACACACATATATATATATATA [CACACA_site3655] | 10.3 ± 0.21
TAAAGTGTAAAATTCACACACATATATATATATATA [CACACA_site4883] | 10.1 ± 0.36
AGTATATATACACAAGGGGAATACATATACAAAATT [TGCATGCA_negctrl_site244] | 8.89 ± 0.39
ATATATATATATATAGTGCAAATATCTTCTTTATAA | 10.3 ± 0.3
AAACATAAGGGACACACACACATATATATATATATA [CACACA_site5920] | 10.3 ± 0.16
AAAAAAAAAAAAAAAACACACATATATGTATATATA [CACACA_site3276] | 8.28 ± 0.5
AATAATAAATAAATGTGTACTTAAAAATATTATATT [XGTACX_site3005] | 8.44 ± 0.33
AATACATACGGACACACACACACATATATATATATA [CACACA_site5884] | 10.3 ± 0.17
ATGCTTCCTTAGGAATGTACACACATATATAATATG [XGTACX_site873] | 8.69 ± 0.35
AGGATATGCAGACACACACACATATATATATATATA [CACACA_site2201] | 10.3 ± 0.41

Reference: the supplement of paper PMC11417369
